# Beta apoptosis: blocks beta cell apoptosis | INS-1E cytokine-induced death, ATP luminescence, 48 h; percent of positive-control rescue, neutral wells zero | protection from apoptosis, % (no concentration beside the values) | 300,000 tested, 0.8% active;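 active = Every replicate reaches about 75%, or at least half do and their mean reaches it too, limit read from the data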;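 note: 0% = cytokine-treated negative control wells and 100% = positive control rescue; higher means more ATP so stronger rescue from cytokine killing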
# 697 NFkB inh: inhibitors of the PMA/ionomycin-induced NF-kB reporter in 697 B cells; 697 B-cell NF-kB luciferase reporter, 16 h; inhibition, % at 4 µM; 330,000 tested, 0.33% active; AID 435022; in the data active = inhibition above about 35%
# Jurkat NFkB inh: lowers PMA/ionomycin-induced NF-kB signal in Jurkat cells; PMA/ionomycin-induced NF-kB luciferase reporter, luminescence; inhibition, % at 4 µM; 330,000 tested, 0.53% active; in the data active = inhibition above about 50%
# Gli-Sufu block: Gli-Sufu pathway antagonism | Sufu-KO-LIGHT fibroblasts, Gli luciferase reporter luminescence | inhibition, % at 5 µM | 340,000 tested, 0.74% active;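 active = inhibition above about 55%, limit read from the data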;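 note: 0% = DMSO-treated cells and 100% = wells with medium but no cells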
# Jurkat NFkB conf: inhibitors of the PMA/ionomycin-induced NF-kB reporter in Jurkat cells, retest | shares compounds with Jurkat NFkB inh | Jurkat NF-kB luciferase, 16 h | inhibition, % at 4 µM | 2,700 tested, 27% active | AID 435020;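 active = inhibition reaching about 45% at 4 µM in either replicate, limit read from the data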;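 note: plate controls were PMA/ionomycin stimulated DMSO wells for no effect and unstimulated DMSO wells for full effect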
# * marks the source's active call; other numbers are inactive results; · = not tested or not shown. The list is not random: actives were taken first. Their share in the collection is about 1.8%.
SMILES,Beta apoptosis,697 NFkB inh,Jurkat NFkB inh,Gli-Sufu block,Jurkat NFkB conf
CC(C)(C)c1csc(Sc2ccc([N+](=O)[O-])cn2)n1,1.2,3.8,81.4*,5.5,39.7
COc1ccc(NC(=O)C(=S)NC2CCCCC2)cc1,-5.3,-140.9,-156.3,-109.5,-48.7
Brc1ccc2c(c1)CN1CCCC1=N2,-13.8,26.3,73.5*,-7.7,24.2
CCc1ccc2nc(SCC(=O)Nc3ccccc3N3CCOCC3)c(C#N)cc2c1,14.8,5.7,66.9*,7.7,23.7
CCOC(=O)N1CCC(N2Cc3cccc(C(=O)NC(C)c4ccc5c(c4)OCCO5)c3C2=O)CC1 (configuration not stated),2.0,20.5,-8.1,0.4,·
O=C(NCCC1=CCCCC1)NC12CC3CC(CC(C3)C1)C2,-0.9,-150.3,-162.4,-70.5,-50.1
CCCCCCCN1C(N(C)C)=NC[C@@H]1Cc1ccccc1,2.3,-26.5,-2.2,32.5,·
Cc1cc(N2CCOCC2)ccc1/C=C1\SC(=O)N(C(C)C)C1=O,13.1,-101.1,-170.3,-35.1,-57.7
COc1ccc(Nc2nc(C)cc(-c3cc(-c4ccccc4)on3)n2)cc1,-5.6,-20.4,0.5,-11.2,·
O=C1C(=O)N(CCCn2ccnc2)C(c2ccc(Br)cc2)/C1=C(\O)c1ccc2c(c1)OCCO2 (configuration not stated),1.0,21.9,1.7,-10.0,·
Cc1onc(C(=O)NN)c1C(=O)Nc1ncc(C(F)(F)F)cc1Cl,-10.6,5.0,16.9,0.6,·
COc1cccc(-c2cc(=O)c3cc(NC(=O)c4ccc(Cl)cc4)ccc3[nH]2)c1,-7.1,-36.0,78.1*,-8.3,13.9
C=CCn1c(SCC(=O)Nc2cccc(C(=O)OC)c2)nnc1C(C)NC(=O)c1cccs1 (configuration not stated),-8.7,10.5,4.4,-4.2,·
COc1ccc(C(=O)c2ccc(OC)c(N)c2)cc1N,11.0,-56.3,53.0*,-30.6,33.1
CN(C)c1ccc(C(=O)Nc2nnc(C3=COCCO3)o2)cc1,-8.2,16.8,-4.7,-8.0,·
Cc1ccccc1S(=O)(=O)Nc1nc2ccccc2nc1N1CCc2ccccc2C1,-12.6,-135.0,-165.9,-15.1,-89.7
COc1ccc2cc(CN(CC3CCCO3)C(=S)Nc3ccccc3)c(=O)[nH]c2c1 (configuration not stated),-0.8,6.2,50.0,15.4,9.2
CCOc1ccc(/C=C/C(O)=C2/C(=O)NC3(C)CC2c2ccccc2O3)cc1OC (configuration not stated),-7.6,-8.0,63.8*,11.6,-15.4
COc1ccc(OC)c2sc(N(CCCN(C)C)C(=O)c3ccc(S(=O)(=O)N4CCc5ccccc5C4)cc3)nc12,100.1*,30.8,93.5*,·,23.4
COc1cccc(NC(=O)NC2CCCCC2C)c1 (configuration not stated),-0.3,6.3,-1.2,-11.5,·
O=c1c2ccccc2oc2ccc(C#CC3(O)CCCCC3)cc12,-4.7,-180.0,-161.5,28.4,15.2
O=C(c1ccco1)N1CCN(c2ncnc3c2[nH]c2ccc(Br)cc23)CC1,·,·,·,-5.7,·
O=C(NC(=S)Nc1ccccn1)c1ccccc1,11.8,-156.2,-150.4,-89.2,25.6
Cc1ccc(-n2ncc3c(N4CCN(c5ccccc5)CC4)ncnc32)c(C)c1,·,-39.3,59.5*,20.5,38.6
O=C(CCl)N(Cc1ccccc1)c1ccccc1,-4.0,-6.6,7.1,-16.6,·
SMILES,Beta apoptosis,697 NFkB inh,Jurkat NFkB inh,Gli-Sufu block,Jurkat NFkB conf
O=C(c1ccc(CSc2nc3ccncc3[nH]2)cc1)N1CCCCCC1,9.5,-85.5,-13.6,-43.4,·
COc1ccc(CNC(=O)COC(=O)c2c(NC(C)=O)sc(C)c2C)cc1,-3.4,1.9,-3.3,3.0,·
Brc1ccc(-c2nnc(-c3cccnc3)o2)cc1,-1.4,-32.0,-30.2,-28.1,·
O=C(N/N=C/c1ccco1)C12CC3CC(CC(C3)C1)C2,1.0,-8.4,-2.3,-5.9,·
O=C(CN1C(=O)C2CCCCC2C1=O)OCC(=O)c1ccc(F)cc1 (configuration not stated),-1.4,3.0,-6.7,-0.4,·
O=C(N/N=C/c1ccc(Sc2nc3ccccc3s2)c([N+](=O)[O-])c1)c1ccccn1,2.8,6.3,68.9*,-3.1,21.2
O=C(c1ccc2c(c1)OCCO2)N1CCN(c2ccc([N+](=O)[O-])cc2)CC1,0.0,7.2,56.2*,·,-12.2
CC(C)CCOc1cccc(OCC(=O)Nc2ccncc2)c1,3.7,-10.6,56.7*,21.7,64.8*

# Bioassay records: PubChem BioAssay, several laboratories
